# Measured values taken from PubChem BioAssay AID1159580 (chemical genetic matrix, 2015).
# In all, about 5,500 compounds went through this assay and about 2,000 (36%) were called active. About 18% were inconclusive and are not listed. The list shows a part of the results. Unmarked numbers belong to inactive results. No stated cut-off is given here; in the data, active means normalized growth mostly below about 0.91 (no sharp cut-off); inconclusive means no clear call, values can overlap the other calls; inactive means mostly above about 0.92.
# Assay: chemical genetic growth profiling, strain panel (AID 1159580);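 further: tested at 20 µM; growth read once vehicle control cultures reached saturation at 30 °C; 1 = growth at the plate median or of vehicle wells; lower values mean less growth of the strain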
# Conditions: S. cerevisiae deletion strains, growth OD
# [1] = locus YDL101C, strain DUN1, active compounds read low
# [2] = locus YHR030C, strain SLT2, active compounds read low
smiles,measurement,setting,value
O=C(O)C1c2ccccc2C(=O)N(Cc2ccc3c(c2)OCO3)C1c1cccnc1 (centres undefined),normalized growth,"locus YAL013W, strain DEP1, active compounds read low",1.02
same,normalized growth,"locus YBR229C, strain ROT2, active compounds read low",1.01
same,normalized growth,"locus YCL061C, strain MRC1, active compounds read low",0.994
same,normalized growth,[1],1.01
same,normalized growth,"locus YDL134C, strain PPH21, active compounds read low",0.993
same,normalized growth,"locus YDR150W, strain NUM1, active compounds read low",0.978
same,normalized growth,"locus YEL061C, strain CIN8, active compounds read low",1.04
same,normalized growth,"locus YGR078C, strain PAC10, active compounds read low",1.04
same,normalized growth,[2],1.05
same,normalized growth,"locus YHR087W, strain rtc3, active compounds read low",1.01
same,normalized growth,"locus YJR043C, strain POL32, active compounds read low",0.996
same,normalized growth,"locus YJR075W, strain HOC1, active compounds read low",1.03
same,normalized growth,"locus YKL190W, strain CNB1, active compounds read low",0.989
same,normalized growth,"locus YLR039C, strain RIC1, active compounds read low",1.01
same,normalized growth,"locus YLR058C, strain SHM2 (second series), active compounds read low",0.997
same,normalized growth,"locus YLR085C, strain ARP6, active compounds read low",1.02
same,normalized growth,"locus YLR262C, strain YPT6, active compounds read low",0.971
same,normalized growth,"locus YML094W, strain GIM5, active compounds read low",1.04
same,normalized growth,"locus YMR219W, strain ESC1, active compounds read low",1
same,normalized growth,"locus YMR263W, strain SAP30, active compounds read low",1
same,normalized growth,"locus YNL128W, strain TEP1, active compounds read low",0.993
same,normalized growth,"locus YNL153C, strain GIM3, active compounds read low",1.01
same,normalized growth,"locus YNL298W, strain CLA4 (second series), active compounds read low",1.04
same,normalized growth,"locus YNL322C, strain KRE1, active compounds read low",1.02
same,normalized growth,"locus YNR030W, strain Alg12, active compounds read low",1
same,normalized growth,"locus YPL055C, strain LGE1, active compounds read low",1.03
same,normalized growth,"locus YPL241C, strain CIN2, active compounds read low",0.971
same,normalized growth,"locus YPR135W, strain CTF4, active compounds read low",0.982
O=C(NCc1ccc2c(c1)OCO2)c1cc2ccccc2s1,normalized growth,"locus YAR019C, strain CDC15, active compounds read low",0.858 (active)
same,normalized growth,"locus YBL105C, strain PKC1, active compounds read low",0.867 (active)
same,normalized growth,"locus YBR135W, strain CKS1, active compounds read low",0.87 (active)
same,normalized growth,"locus YBR136W, strain MEC1, active compounds read low",0.866 (active)
same,normalized growth,"locus YBR160W, strain CDC28, active compounds read low",0.873 (active)
same,normalized growth,"locus YDL017W, strain CDC7, active compounds read low",0.877 (active)
same,normalized growth,"locus YDL028C, strain MPS1, active compounds read low",0.9
same,normalized growth,[1],0.912
same,normalized growth,"locus YDL108W, strain KIN28, active compounds read low",0.888 (active)
same,normalized growth,"locus YDL132W, strain cdc53, active compounds read low",0.851 (active)
same,normalized growth,"locus YDL214C, strain PRR2, active compounds read low",0.58 (active)
same,normalized growth,"locus YDR052C, strain DBF4, active compounds read low",0.933
same,normalized growth,"locus YDR054C, strain cdc34, active compounds read low",0.648 (active)
same,normalized growth,"locus YDR226W, strain ADK1, active compounds read low",0.874 (active)
same,normalized growth,"locus YDR477W, strain SNF1, active compounds read low",0.422 (active)
same,normalized growth,"locus YER123W, strain YCK3, active compounds read low",0.396 (active)
same,normalized growth,"locus YER133W, strain GLC7, active compounds read low",0.298 (active)
same,normalized growth,"locus YFL009W, strain cdc4, active compounds read low",0.858 (active)
same,normalized growth,"locus YFL029C, strain CAK1, active compounds read low",0.852 (active)
same,normalized growth,"locus YFR003C, strain YPI1, active compounds read low",0.872 (active)
same,normalized growth,"locus YFR019W, strain FAB1, active compounds read low",0.625 (active)
same,normalized growth,"locus YFR028C, strain CDC14, active compounds read low",0.864 (active)
same,normalized growth,"locus YGR040W, strain KSS1, active compounds read low",0.459 (active)
same,normalized growth,"locus YGR052W, strain FMP48, active compounds read low",0.406 (active)
same,normalized growth,"locus YGR092W, strain DBF2, active compounds read low",0.3 (active)
same,normalized growth,[2],0.14 (active)
same,normalized growth,"locus YHR079C, strain IRE1, active compounds read low",0.178 (active)
same,normalized growth,"locus YHR082C, strain KSP1, active compounds read low",0.571 (active)
same,normalized growth,"locus YHR205W, strain SCH9, active compounds read low",0.678
same,normalized growth,"locus YIL147C, strain SLN1, active compounds read low",0.871 (active)
same,normalized growth,"locus YJL095W, strain BCK1, active compounds read low",0.144 (active)
same,normalized growth,"locus YJL128C, strain PBS2, active compounds read low",0.854
same,normalized growth,"locus YJL157C, strain FAR1, active compounds read low",0.622 (active)
same,normalized growth,"locus YJR016C, strain ILV3, active compounds read low",0.87 (active)
same,normalized growth,"locus YJR066W, strain TOR1 (second series), active compounds read low",0.155 (active)
same,normalized growth,"locus YJR066W, strain TOR1, active compounds read low",0.432 (active)
same,normalized growth,"locus YKL048C, strain ELM1, active compounds read low",0.443 (active)
same,normalized growth,"locus YKL067W, strain YNK1, active compounds read low",0.675 (active)
same,normalized growth,"locus YKL101W, strain HSL1, active compounds read low",0.573 (active)
same,normalized growth,"locus YKL193C, strain SDS22, active compounds read low",0.882 (active)
same,normalized growth,"locus YKL203C, strain TOR2, active compounds read low",0.258 (active)
same,normalized growth,"locus YLR113W, strain HOG1, active compounds read low",0.626 (active)
same,normalized growth,"locus YLR133W, strain CKI1, active compounds read low",0.675 (active)
same,normalized growth,"locus YLR403W, strain SFP1, active compounds read low",0.583 (active)
same,normalized growth,"locus YML070W, strain DAK1, active compounds read low",0.54 (active)
same,normalized growth,"locus YMR001C, strain CDC5, active compounds read low",0.837 (active)
same,normalized growth,"locus YMR205C, strain PFK2 (second series), active compounds read low",0.692 (active)
same,normalized growth,"locus YMR277W, strain FCP1, active compounds read low",0.829 (active)
same,normalized growth,"locus YNL006W, strain LST8, active compounds read low",0.849 (active)
same,normalized growth,"locus YNL020C, strain ARK1, active compounds read low",0.663 (active)
same,normalized growth,"locus YNL161W, strain CBK1, active compounds read low",0.868 (active)
same,normalized growth,"locus YNL183C, strain NPR1, active compounds read low",0.322 (active)
same,normalized growth,"locus YNL207W, strain RIO2, active compounds read low",0.822 (active)
same,normalized growth,"locus YNL222W, strain SSU72, active compounds read low",0.853 (active)
same,normalized growth,"locus YNL307C, strain MCK1 (second series), active compounds read low",0.205 (active)
same,normalized growth,"locus YOL078W, strain AVO1, active compounds read low",0.842 (active)
same,normalized growth,"locus YOL136C, strain PFK27, active compounds read low",0.429 (active)
same,normalized growth,"locus YOR061W, strain CKA2, active compounds read low",0.589 (active)
same,normalized growth,"locus YOR119C, strain RIO1, active compounds read low",0.273 (active)
same,normalized growth,"locus YOR231W, strain MKK1, active compounds read low",0.369 (active)
same,normalized growth,"locus YOR329C, strain SCD5, active compounds read low",0.856 (active)
same,normalized growth,"locus YPL031C, strain PHO85, active compounds read low",0.392 (active)
same,normalized growth,"locus YPL153C, strain RAD53, active compounds read low",0.224 (active)
same,normalized growth,"locus YPL204W, strain HRR25, active compounds read low",0.3 (active)
same,normalized growth,"locus YPL209C, strain IPL1, active compounds read low",0.868 (active)
same,normalized growth,"locus YPL256C, strain CLN2, active compounds read low",0.558 (active)
same,normalized growth,"locus YPR025C, strain CCL1, active compounds read low",0.863 (active)
same,normalized growth,"locus YPR106W, strain ISR1, active compounds read low",0.882 (active)
same,normalized growth,"locus YPR111W, strain DBF20, active compounds read low",0.868 (active)
same,normalized growth,"strain NNK1, active compounds read low",0.835 (active)
same,normalized growth,"strain TSCII, active compounds read low",0.799 (active)
